Test results taken from PubChem BioAssay AID2662 (National Center for Advancing Translational Sciences (NCATS), 2010).
Screen size: about 290,000 compounds; about 110 (0.038%) were called active. Inconclusive results (about 3%) are left out. This is one part of a sample in which actives are shown more often than they occur. Calls come from the whole dose curve; as a rule, active = well fitted inhibition curve with a large enough effect in the polarisation, with a control signal flat (not every such curve was filed as active); inconclusive = small, poorly fitted or top-dose-only effect, or effect the other way, or a change in a side signal; inactive = no such curve, though single readings can be large or run the other way; the % refers to the polarisation.

Each molecule was assayed against Histone-lysine N-methyltransferase 2A (Homo sapiens) (UniProt Q03164) (assay: qHTS Fluorescence Polarization Assay for Inhibitors of MLL CXXC domain - DNA interaction). Settings: MLL-CXXC / FITC-HOXA9 DNA fluorescence polarization; series mostly up to 115 µM; activity change, negative = inhibition: at the top concentration.
Sequence of Histone-lysine N-methyltransferase 2A (Homo sapiens) (Q03164 whole entry, looked up, the tested form may be a part): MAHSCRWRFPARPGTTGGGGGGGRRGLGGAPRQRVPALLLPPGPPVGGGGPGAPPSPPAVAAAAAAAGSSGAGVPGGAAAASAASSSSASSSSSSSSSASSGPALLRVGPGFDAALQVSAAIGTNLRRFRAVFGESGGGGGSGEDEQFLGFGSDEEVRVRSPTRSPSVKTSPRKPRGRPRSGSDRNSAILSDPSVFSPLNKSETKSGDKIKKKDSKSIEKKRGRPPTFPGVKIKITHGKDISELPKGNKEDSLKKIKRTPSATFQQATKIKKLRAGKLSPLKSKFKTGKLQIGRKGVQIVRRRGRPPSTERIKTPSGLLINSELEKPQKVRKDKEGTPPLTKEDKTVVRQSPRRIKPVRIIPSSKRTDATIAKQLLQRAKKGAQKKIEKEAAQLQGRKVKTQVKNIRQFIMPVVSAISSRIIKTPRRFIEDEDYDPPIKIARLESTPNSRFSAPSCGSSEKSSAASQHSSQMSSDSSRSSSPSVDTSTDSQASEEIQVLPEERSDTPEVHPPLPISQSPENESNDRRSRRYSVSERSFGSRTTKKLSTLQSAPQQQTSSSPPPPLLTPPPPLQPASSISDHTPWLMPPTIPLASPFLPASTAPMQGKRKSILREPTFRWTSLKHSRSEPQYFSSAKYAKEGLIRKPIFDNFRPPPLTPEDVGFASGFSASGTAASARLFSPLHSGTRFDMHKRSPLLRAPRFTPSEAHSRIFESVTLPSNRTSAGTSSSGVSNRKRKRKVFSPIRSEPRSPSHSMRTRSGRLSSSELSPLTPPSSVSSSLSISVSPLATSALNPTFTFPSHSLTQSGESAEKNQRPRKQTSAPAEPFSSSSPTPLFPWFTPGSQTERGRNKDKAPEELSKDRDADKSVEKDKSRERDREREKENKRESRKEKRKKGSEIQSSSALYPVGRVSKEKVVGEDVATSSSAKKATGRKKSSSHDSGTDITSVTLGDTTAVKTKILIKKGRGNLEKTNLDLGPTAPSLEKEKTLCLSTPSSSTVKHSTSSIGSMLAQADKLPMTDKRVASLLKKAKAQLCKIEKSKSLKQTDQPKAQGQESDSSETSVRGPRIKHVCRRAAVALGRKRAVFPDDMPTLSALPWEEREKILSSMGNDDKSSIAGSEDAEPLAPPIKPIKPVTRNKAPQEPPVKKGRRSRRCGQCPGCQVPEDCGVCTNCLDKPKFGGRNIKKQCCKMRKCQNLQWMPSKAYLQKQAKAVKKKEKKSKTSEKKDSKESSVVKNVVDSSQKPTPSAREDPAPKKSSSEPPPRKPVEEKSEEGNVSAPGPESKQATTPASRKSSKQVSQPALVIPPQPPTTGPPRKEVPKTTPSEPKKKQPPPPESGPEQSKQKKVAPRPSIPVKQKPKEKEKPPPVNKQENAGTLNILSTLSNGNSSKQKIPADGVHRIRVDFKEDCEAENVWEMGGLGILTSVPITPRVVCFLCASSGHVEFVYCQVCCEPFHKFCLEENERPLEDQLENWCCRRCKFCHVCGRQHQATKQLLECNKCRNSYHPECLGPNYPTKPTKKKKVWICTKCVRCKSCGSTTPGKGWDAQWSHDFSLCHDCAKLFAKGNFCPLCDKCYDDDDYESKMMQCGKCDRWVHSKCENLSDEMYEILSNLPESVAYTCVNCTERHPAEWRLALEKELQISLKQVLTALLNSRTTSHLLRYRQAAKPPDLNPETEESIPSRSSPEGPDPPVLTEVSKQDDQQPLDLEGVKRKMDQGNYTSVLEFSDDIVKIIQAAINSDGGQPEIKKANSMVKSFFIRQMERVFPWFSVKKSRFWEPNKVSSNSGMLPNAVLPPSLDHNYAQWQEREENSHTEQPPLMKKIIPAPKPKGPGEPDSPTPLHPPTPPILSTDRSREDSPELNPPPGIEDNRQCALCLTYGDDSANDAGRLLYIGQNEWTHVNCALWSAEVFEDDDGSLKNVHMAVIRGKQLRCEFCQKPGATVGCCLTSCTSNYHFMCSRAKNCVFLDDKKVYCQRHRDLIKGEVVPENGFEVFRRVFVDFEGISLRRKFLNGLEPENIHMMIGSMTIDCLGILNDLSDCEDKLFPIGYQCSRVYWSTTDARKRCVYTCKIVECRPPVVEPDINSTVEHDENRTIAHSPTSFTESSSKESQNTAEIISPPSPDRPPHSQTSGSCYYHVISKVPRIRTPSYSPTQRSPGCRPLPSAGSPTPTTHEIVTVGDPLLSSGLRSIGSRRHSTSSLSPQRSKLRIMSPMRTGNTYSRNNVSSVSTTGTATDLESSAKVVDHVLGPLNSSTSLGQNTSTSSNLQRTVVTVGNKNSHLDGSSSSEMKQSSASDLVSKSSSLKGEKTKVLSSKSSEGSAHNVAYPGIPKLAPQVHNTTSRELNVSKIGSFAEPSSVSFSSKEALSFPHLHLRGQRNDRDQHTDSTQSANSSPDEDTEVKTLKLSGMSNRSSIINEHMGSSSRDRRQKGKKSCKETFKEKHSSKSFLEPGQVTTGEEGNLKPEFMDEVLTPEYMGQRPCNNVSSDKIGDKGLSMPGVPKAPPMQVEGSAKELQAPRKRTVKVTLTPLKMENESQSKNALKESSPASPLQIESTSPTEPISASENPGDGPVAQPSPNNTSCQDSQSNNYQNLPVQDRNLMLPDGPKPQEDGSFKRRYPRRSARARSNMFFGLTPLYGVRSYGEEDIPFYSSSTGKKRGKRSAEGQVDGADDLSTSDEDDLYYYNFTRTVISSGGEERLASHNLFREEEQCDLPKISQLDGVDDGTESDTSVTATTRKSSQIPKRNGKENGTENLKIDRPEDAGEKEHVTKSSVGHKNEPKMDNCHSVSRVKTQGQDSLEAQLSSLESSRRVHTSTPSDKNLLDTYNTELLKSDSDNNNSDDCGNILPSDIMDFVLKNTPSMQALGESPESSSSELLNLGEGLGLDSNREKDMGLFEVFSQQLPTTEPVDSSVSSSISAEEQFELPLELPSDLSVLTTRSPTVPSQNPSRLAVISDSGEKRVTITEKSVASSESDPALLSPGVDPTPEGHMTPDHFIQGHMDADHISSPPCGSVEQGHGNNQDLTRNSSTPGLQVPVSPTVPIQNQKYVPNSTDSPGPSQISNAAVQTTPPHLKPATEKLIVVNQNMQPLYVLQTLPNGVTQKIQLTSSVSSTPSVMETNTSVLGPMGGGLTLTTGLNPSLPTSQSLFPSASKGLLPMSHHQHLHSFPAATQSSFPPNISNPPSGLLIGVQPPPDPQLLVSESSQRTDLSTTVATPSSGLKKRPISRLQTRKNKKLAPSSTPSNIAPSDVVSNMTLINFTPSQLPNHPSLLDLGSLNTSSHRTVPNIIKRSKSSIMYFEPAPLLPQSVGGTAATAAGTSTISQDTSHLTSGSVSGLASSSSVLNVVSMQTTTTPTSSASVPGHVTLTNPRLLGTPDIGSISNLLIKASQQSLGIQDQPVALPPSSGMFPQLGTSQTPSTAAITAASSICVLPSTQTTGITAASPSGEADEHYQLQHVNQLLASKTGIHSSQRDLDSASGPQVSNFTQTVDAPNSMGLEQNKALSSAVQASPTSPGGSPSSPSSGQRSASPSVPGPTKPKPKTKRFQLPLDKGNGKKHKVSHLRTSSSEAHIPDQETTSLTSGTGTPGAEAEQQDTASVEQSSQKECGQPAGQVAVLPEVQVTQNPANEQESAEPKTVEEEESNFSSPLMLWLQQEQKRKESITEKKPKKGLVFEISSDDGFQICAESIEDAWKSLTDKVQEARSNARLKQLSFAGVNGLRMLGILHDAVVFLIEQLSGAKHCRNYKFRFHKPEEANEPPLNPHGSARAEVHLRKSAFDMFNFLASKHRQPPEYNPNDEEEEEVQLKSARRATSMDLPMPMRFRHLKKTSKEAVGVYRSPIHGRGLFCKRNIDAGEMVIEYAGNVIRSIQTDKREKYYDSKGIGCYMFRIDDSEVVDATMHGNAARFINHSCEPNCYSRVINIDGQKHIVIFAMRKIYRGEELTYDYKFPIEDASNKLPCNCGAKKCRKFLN
Outline: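 Purified MLL-CXXC (added from a 7 uM solution) was preincubated 5 min at ambient with pinned compounds in 50 mM Tris-HCl pH 7.5, 50 mM NaCl, 1 mM DTT, 0.05% BSA. Fluorescein-labeled HOX-A9 DNA (50 nM solution) followed, 30 min, then polarization read.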
Potency is the fitted concentration of half-maximal effect.

Activity change, negative = inhibition, inactive:
CCN(CC)CCCNC(=S)N(CCO)Cc1cc2cc3c(cc2[nH]c1=O)OCO3 1.28%
CC(C)c1ccc(/C=C2\NC(=O)NC2=O)cc1 1.65%
CC(C)(C)c1ccc(C(=O)N2CCN(CCNC(=O)C(=O)Nc3ccc(F)cc3)CC2)cc1 -10.7%
Cc1cccc(-c2noc(CCC(=O)NC3CCCC3)n2)c1 3.93%
NC(=O)c1cc(S(=O)(=O)N2CCCC2)ccc1OCc1ccc(F)cc1 13.4%
CC(C)(O)c1ccccc1CC[C@H](SCC1(CC(=O)O)CC1)c1cccc(/C=C/c2ccc3ccc(Cl)cc3n2)c1 -8.6%
Cc1ccc(-c2noc(CNC(=O)c3ccoc3C)n2)cc1 -2.13%
Cc1cc(-c2nnc(SCC(=O)Nc3ccc(S(N)(=O)=O)cc3)n2N)n[nH]1 12.2%
O=C(COc1ccc(Cl)cc1)Nc1ccc2c(c1)OCO2 -10.7%
COc1ccc(N(CC(=O)Nc2ccc(F)c(F)c2)S(=O)(=O)c2c(C)[nH]c(=O)[nH]c2=O)cc1 -1.33%
Cc1cccc(CN2CCC(n3nccc3NC(=O)c3ccccc3C)CC2)n1 0.021%
O=C(O)c1ccccc1C(=O)NC1=NN(c2ccccc2)CC1 2.1%
Cc1cc(C)n2nc(CNS(=O)(=O)c3c(F)c(F)c(F)c(F)c3F)nc2n1 7.15%
Cc1cc(N=Nc2ccc3ccccc3c2)ccc1O -3.97%
COc1ccc(NC(=S)N2CCC(NC(=O)c3cccc(F)c3)CC2)cc1 5.04%
CCCNC(=O)c1ccc(N2CCC3(CC2)CC(c2ccc(Cl)cc2)=NO3)c([N+](=O)[O-])c1 1.09%
COCCCN1C(=O)C(=O)/C(=C(/O)c2ccc(S(=O)(=O)N3CCOCC3)cc2)C1c1ccc(F)cc1 (centres undefined) -6.08%
COc1ccc(C(=O)NC(C)CCc2ccccc2)c(OC)c1 (centres undefined) -5.8%
COc1ccc(C)cc1Nc1nc(C)nc2c1oc1ccccc12 15.3%
Cc1c(CN2CCC(n3nccc3NC(=O)CCc3ccccc3)CC2)cnn1C 6.67%
CC(=O)c1ccc(OCC(O)CN2CCN(S(=O)(=O)c3cccc(Br)c3)CC2)cc1 (centres undefined) 2.81%
C/C=C/C=N/NC(=O)c1ccncc1 -7.45%
O=C(NCc1ccccc1)C(c1ccccc1)N(C(=O)c1csnn1)c1ccc(F)cc1 (centres undefined) 21.8%
Cc1cc(C)cc(N(CCC#N)C(=O)CN2C(=O)NC3(CCCC3)C2=O)c1 -1.49%
CN1C(=O)CN2CCc3ccccc3C2c2cc(Cl)ccc21 (centres undefined) 6.84%
O=C1C2CCCN2C(=O)N1CCCCN1CCN(c2cccc(C(F)(F)F)c2)CC1 (centres undefined) -0.642%
Cc1ccc(S(=O)(=O)N/N=C(\c2ccccc2)C2CC2)cc1 -5.98%
O=C(NCCCN1CCCCC1)C1CC(=O)N(CCc2ccccc2)C1 (centres undefined) 3.45%
Cc1c(CNCCc2ccccc2)c(C(=O)O)c(C)n1-c1ccccc1 -4.55%
COC(=O)c1ccccc1NC(=O)C1(S(=O)(=O)c2ccc(Cl)cc2)CC1 3.5%
C/C(=N\NC(=O)c1ccoc1C)c1ccccc1O 21.1%
CCCc1nnc(NC(=O)CCC(=O)N2CCN(S(=O)(=O)c3ccc(OC)cc3)CC2)s1 -3.18%
[2H]C(CCOS(N)(=O)=O)c1ccccc1 (centres undefined) -2.68%
O=S(=O)(NC1CCCCC1N1CCN(c2ccccc2F)CC1)c1ccccc1 (centres undefined) -0.732%
C[C@H](NC(=O)C1CC(=O)N(c2ccc3c(c2)OCCO3)C1)C(=O)N1CCC(C(=O)O)CC1 (some centres undefined) 13.2%
NC(=O)Cn1cc(/C=N\NS(=O)(=O)c2ccccc2)c2ccccc21 0.323%
COc1ccc(C)cc1N(C(=O)Cn1nnc(-c2ccc(C)o2)n1)C(C(=O)NC1CCCC1)c1ccncc1 (centres undefined) -1.23%
COCCN1CCN(C(=O)c2cc(COc3ccc(F)cc3Cl)on2)CC1 -5.58%
CC(C)c1ccc(C2C(C(=O)c3ccco3)=C(O)C(=O)N2CC2CCCO2)cc1 (centres undefined) 6.78%
O=C(NC(=S)Nc1ccc(Cl)c(C(=O)O)c1)c1cncc(Br)c1 12.4%
CC(=O)N(C)c1ccc(NC(=O)Nc2cccc3ccccc23)cc1 -9.5%
O=S1(=O)CCO[C@H]2Cc3ccccc3[C@H]2N1Cc1ccccc1 -1.12%
CC(C(=O)Nc1ccc(O)c(C(=O)O)c1)N1C(=O)/C(=C/c2cccs2)SC1=S (centres undefined) 15.5%
Cc1ccc(/C=C2/SC(=S)N(CCC(=O)NCCCN3CCOCC3)C2=O)cc1 -11.8%
COc1cccc(N(CC(=O)NC2CCCC2)C(=O)Cn2nnc(-c3ccc(C)o3)n2)c1 25.6%
CCC1CCCCN1C(=S)Nc1ccc(S(=O)(=O)Nc2ncccn2)cc1 (centres undefined) 11%
Cc1ccc(C(=O)NCC(=O)OCc2nnc(-c3ccccc3)o2)cc1 -10.8%
Cc1cccc(S(=O)(=O)N2CN(CC3CCCO3)c3nc4ccccc4nc32)c1 (centres undefined) 3.53%
COc1ccc(NC(=O)CC2C(=O)NC3CCCCC3N2C(=O)c2ccc(F)cc2)cc1 (centres undefined) 18.1%
Cc1ccc(C(=O)N2CC(=O)Nc3ccc(F)cc3C2c2ccc(F)cc2)cc1 (centres undefined) 10.6%
COc1ccc(N(C(=O)CNC(=O)c2ccco2)C(C(=O)NCC2CCCO2)c2ccccc2)cc1Cl (centres undefined) -5.18%
COc1ccc(CNS(=O)(=O)c2ccc(NC(=O)N3CCCCC3)cc2)cc1 -3.43%
COc1cccc(OCC(O)CNC(=O)c2oc3c(C)c(C)ccc3c2C)c1 (centres undefined) 1.3%
Cc1ccc(C(C(=O)NCC2CCCO2)N(C(=O)c2snc(C(N)=O)c2N)c2ccc(C(C)C)cc2)o1 (centres undefined) 5.15%
CCN(CC(=O)Nc1ccc2c(c1)OCO2)S(=O)(=O)c1ccccc1 4.81%
COc1cc2c(cc1OC)[C@@H](Cc1cc(OC)c(OC)c(OC)c1)[N+](C)(CCCOC(=O)CC/C=C/CCC(=O)OCCC[N+]1(C)CCc3cc(OC)c(OC)cc3[C@H]1Cc1cc(OC)c(OC)c(OC)c1)CC2 (some centres undefined) -5.96%
O=C(NCCCNC(=O)c1ccccc1Cl)c1cnccn1 1.34%
CN1C(=O)[C@H]2[C@@H](C3CC3)N3C(=O)CN(Cc4ccccc4)C(=O)[C@@]3(C)[C@H]2C1=O -2.11%
COc1ccc2c(c1OC)C(=O)N(c1ccc(O)cc1)C2 -1.66%
O=c1c2cc([N+](=O)[O-])ccc2nc2n1CCC2 9.68%
C[C@H](NC(=O)C1CCN(S(=O)(=O)c2ccccc2)CC1)C(=O)NCc1ccccc1 -1.11%
O=C(N/N=C/c1cccnc1)c1ccc(NC(=O)c2ccc(F)cc2)cc1 -6.31%
Cc1cc(=O)oc2c3c(cc(OCC(=O)N[C@H](C(=O)O)c4ccccc4)c12)OC(C)(C)CC3 13.2%
CC(=O)Nc1ccc(C(=O)N(C2=NC(C)CS2)c2ccc(Cl)cc2)cc1 (centres undefined) -7.05%
CCc1ccc(C(=O)NN=C2CCCCCC2)s1 -6.71%
CC(=O)c1ccc(NC(=O)Cn2c(=O)oc3ccccc32)cc1 -3.9%
COc1cc([N+](=O)[O-])cc([N+](=O)[O-])c1NC(=O)N1CCOCC1 -1.05%
O=C(c1ccccc1)N1CCN(C(=O)c2cc3nc(-c4ccccc4)cc(C(F)(F)F)n3n2)CC1 -7.71%
Clc1ccc(C(Cn2ccnc2)OCc2ccsc2Cl)c(Cl)c1 (centres undefined) 0.809%
COCCC(=O)N1CCC(Oc2ccc(C(=O)NCc3ccon3)cc2)CC1 -13.7%
OCC(CO)NC1C[C@](O)(CO)[C@@H](O)[C@H](O)[C@H]1O (some centres undefined) -1.18%
O=C(NCCCn1ccnc1)c1cc(Br)c(Br)s1 1.28%
Cc1cccc(OCC(O)CN2CCN(S(=O)(=O)c3ccc(C)cc3C)CC2)c1 (centres undefined) -3.59%
COc1cccc(CN(C)CC2CCCN(CCc3ccc(Cl)cc3)C2)c1OC (centres undefined) -12.2%
Cc1ccc(S(=O)(=O)NCCCn2ccnc2)cc1C(=O)NC(C)C -5.36%
O=C(CCS(=O)(=O)c1ccc2c(c1)NC(=O)CS2)NCc1ccccc1Cl 3.07%
Cc1cc(C)c(C(=O)CSc2nc(C)cc(=O)[nH]2)c(C)c1 15.2%
CCOC(=O)c1cccc(NC(=O)C2CCN(c3ncnc4c3nc3n4CCCCC3)CC2)c1 1.78%
COc1ccccc1C(=O)NC(CCSC)C(=O)NNC(=O)c1csc(N2CCOCC2)n1 (centres undefined) -2.58%
CCOc1ccc(S(=O)(=O)N2CCCC(C(=O)N3CCC(C(N)=O)CC3)C2)cc1Cl (centres undefined) 2.08%
CC(=O)c1c(C)n(-c2ccc(C)cc2)c2ccc(O)cc12 8.81%
O=C(NCCc1ccccn1)c1nc(Cn2cc([N+](=O)[O-])cn2)no1 0.842%
Cc1cn([C@H]2CC(F)[C@@H](CO)O2)c(=O)[nH]c1=O (some centres undefined) -6.09%
CS(=O)(=O)N(CC(=O)Nc1ccc(F)cc1)C1CCCCC1 -8.63%
NC(=O)C1CCN(C(=O)/C(=C/c2ccco2)NC(=O)c2ccccc2)CC1 4.99%
Cc1cccc(C)c1-n1c(C)cc(/C=C2\C(=O)NN(c3ccccc3)C2=O)c1C -14.4%
Cc1c(S(=O)(=O)N2CC(C)CC(C)C2)c(=O)n(C)c(=O)n1C (centres undefined) 17.4%
Cc1cc(C)nc(N/N=C/c2c(CO)cnc(C)c2O)n1 27%
CC(=O)c1nn(-c2cccc(C(F)(F)F)c2)c(=O)[nH]c1=O 48.5%
O=C(CNC(=O)[C@@H]1Cc2ccccc2CN1)NC1CCCCC1 -11.1%
CCn1nc(C)c(CNC(=O)C2CCC(=O)N(Cc3cccc(F)c3)C2)c1C (centres undefined) 0.542%
O=C(NCCCN1CCOCC1)C1CCCN(S(=O)(=O)N2CCCCC2)C1 (centres undefined) 0.988%
O=S(=O)(c1ccc(Br)c2ccccc12)N1CCOCC1 -2.11%
CCCNC(=O)c1cnc(-c2ccccc2)nc1-c1ccccc1 18.4%
CC(=O)Nc1cccc(Nc2nc(-c3cccs3)nc3ccccc23)c1 6.15%
COc1ccc2cc(S(=O)(=O)Nc3ccccn3)ccc2c1 0.793%
CC(C)CNC(=O)C(=O)NCC(c1ccc2c(c1)OCO2)N1CCOCC1 (centres undefined) -11.6%
COc1ccc(CCNS(=O)(=O)c2cn(C)nc2C)cc1 8.13%
O=C(NCc1ccncc1)C1CCN(C(=O)c2cccc(Cl)c2)CC1 7.78%
CCCc1cc(C(=O)N2CCCC(CO)(CCCc3ccccc3)C2)n(C)n1 (centres undefined) 3.59%
COc1cc(CN2CCCC(C(=O)c3ccc(SC)cc3)C2)cc(Cl)c1O (centres undefined) 14.6%

Potency, active:
COc1cc(/C=C2/C(=O)NN(c3ccc(F)cc3)C2=O)cc([N+](=O)[O-])c1O 20 µM
CCOC(=O)/C(N=Nc1cc(C(=O)O)cc(C(=O)O)c1)=C(\O)CCl 25.1 µM
O=C1NN(c2ccccc2)C(=O)/C1=C/c1ccc(-c2cccc(C(=O)O)c2)o1 20 µM
